Measurements from PubChem BioAssay AID1159580 (chemical genetic matrix, 2015).
Screen size: about 5,500 compounds; about 2,000 (36%) were called active. Not shown: some 18% with an inconclusive outcome. Rule as the data show it: active = normalized growth mostly below about 0.91 (no sharp cut-off); inconclusive = no clear call, values can overlap the other calls; inactive = mostly above about 0.92. The list shows a part of the results.

Assay: chemical genetic growth profiling, strain panel (AID 1159580);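 also: tested at 20 µM; growth read once vehicle control cultures reached saturation at 30 °C; 1 = growth at the plate median or of vehicle wells; lower values mean less growth of the strain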
Conditions: growth OD

Measured: normalized growth

COc1cc2c(cc1OC)C(=O)C(CC1CCN(Cc3ccccc3)CC1)C2 (stereo not given)
active: S. cerevisiae deletion strains, locus YJR075W, strain HOC1, hits give low values 0.778 | S. cerevisiae deletion strains, locus YLR058C, strain SHM2, hits give low values 0.874 | S. cerevisiae deletion strains, locus YLR262C, strain YPT6 (second series), hits give low values 0.589 | S. cerevisiae deletion strains, locus YLR268W, strain sec22, hits give low values 0.837 | S. cerevisiae deletion strains, locus YLR418C, strain cdc73, hits give low values 0.737 | S. cerevisiae deletion strains, locus YML032C, strain rad52, hits give low values 0.675 | S. cerevisiae deletion strains, locus YMR223W, strain ubp8, hits give low values 0.86 | S. cerevisiae deletion strains, locus YNL067W, strain RPL9B, hits give low values 0.787 | S. cerevisiae deletion strains, locus YNL233W, strain BNI4, hits give low values 0.75 | S. cerevisiae deletion strains, locus YNL250W, strain rad50, hits give low values 0.802 | S. cerevisiae deletion strains, locus YNL307C, strain MCK1, hits give low values 0.665 | S. cerevisiae deletion strains, locus YNR052C, strain pop2, hits give low values 0.805 | S. cerevisiae deletion strains, locus YOL006C, strain TOP1, hits give low values 0.335 | S. cerevisiae deletion strains, locus YOR069W, strain VPS5, hits give low values 1.12 [resistant] | S. cerevisiae deletion strains, locus YOR184W, strain ser1, hits give low values 0.776 | S. cerevisiae deletion strains, locus YOR270C, strain vph1, hits give low values 0.608 | S. cerevisiae deletion strains, locus YPL055C, strain LGE1, hits give low values 0.738 | S. cerevisiae deletion strains, locus YPR163C, strain tif3, hits give low values 0.692 | S. cerevisiae deletion strains, strain wtn01, hits give low values 0.777 | S. cerevisiae strains, strain wild type, hits give low values 0.874
inactive: S. cerevisiae deletion strains, locus YJR066W, strain TOR1, hits give low values 0.94 | S. cerevisiae deletion strains, locus YKL009W, strain mrt4, hits give low values 0.986 | S. cerevisiae deletion strains, locus YKL068W, hits give low values 1 | S. cerevisiae deletion strains, locus YKL085W, strain MDH1 (second series), hits give low values 1.01 | S. cerevisiae deletion strains, locus YKL085W, strain MDH1, hits give low values 1.01 | S. cerevisiae deletion strains, locus YKL160W, strain elf1, hits give low values 0.933 | S. cerevisiae deletion strains, locus YKR001C, strain vps1, hits give low values 0.913 | S. cerevisiae deletion strains, locus YKR026C, strain gcn3, hits give low values 1.06 | S. cerevisiae deletion strains, locus YKR091W, strain srl3, hits give low values 0.981 | S. cerevisiae deletion strains, locus YLL001W, strain dnm1, hits give low values 0.993 | S. cerevisiae deletion strains, locus YLL026W, hits give low values 1 | S. cerevisiae deletion strains, locus YLL041C, strain sdh2, hits give low values 0.978 | S. cerevisiae deletion strains, locus YLR027C, strain aat2, hits give low values 0.963 | S. cerevisiae deletion strains, locus YLR039C, strain RIC1, hits give low values 0.772 | S. cerevisiae deletion strains, locus YLR102C, strain apc9, hits give low values 1 | S. cerevisiae deletion strains, locus YLR113W, strain HOG1, hits give low values 1.05 | S. cerevisiae deletion strains, locus YLR221C, strain rsa3, hits give low values 0.975 | S. cerevisiae deletion strains, locus YLR258W, strain gsy2, hits give low values 0.982 | S. cerevisiae deletion strains, locus YLR262C, strain YPT6, hits give low values 0.807 | S. cerevisiae deletion strains, locus YLR320W, strain mms22, hits give low values 0.928 | S. cerevisiae deletion strains, locus YLR330W, strain CHS5, hits give low values 0.953 | S. cerevisiae deletion strains, locus YLR342W, strain FKS1 (second series), hits give low values 0.909 | S. cerevisiae deletion strains, locus YLR342W, strain FKS1, hits give low values 0.989 | S. cerevisiae deletion strains, locus YLR357W, strain rsc2, hits give low values 1.13 | S. cerevisiae deletion strains, locus YLR370C, strain arc18, hits give low values 0.955 | S. cerevisiae deletion strains, locus YLR371W, strain rom2, hits give low values 0.986 | S. cerevisiae deletion strains, locus YLR384C, strain iki3, hits give low values 0.952 | S. cerevisiae deletion strains, locus YML016C, strain PPZ1, hits give low values 0.949 | S. cerevisiae deletion strains, locus YML120C, strain ndi1, hits give low values 0.973 | S. cerevisiae deletion strains, locus YML124C, strain tub3, hits give low values 1.02 | S. cerevisiae deletion strains, locus YMR058W, strain fet3, hits give low values 0.994 | S. cerevisiae deletion strains, locus YMR078C, strain ctf18, hits give low values 0.988 | S. cerevisiae deletion strains, locus YMR125W, strain sto1, hits give low values 0.94 | S. cerevisiae deletion strains, locus YMR129W, hits give low values 0.992 | S. cerevisiae deletion strains, locus YMR205C, strain PFK2, hits give low values 0.979 | S. cerevisiae deletion strains, locus YMR231W, strain pep5, hits give low values 0.996 | S. cerevisiae deletion strains, locus YMR263W, strain SAP30, hits give low values 0.936 | S. cerevisiae deletion strains, locus YMR307W, strain GAS1, hits give low values 0.971 | S. cerevisiae deletion strains, locus YNL071W, strain lat1, hits give low values 0.956 | S. cerevisiae deletion strains, locus YNL128W, strain TEP1, hits give low values 0.919 | S. cerevisiae deletion strains, locus YNL153C, strain GIM3, hits give low values 0.876 | S. cerevisiae deletion strains, locus YNL183C, strain NPR1, hits give low values 0.955 | S. cerevisiae deletion strains, locus YNL209W, strain ssb2, hits give low values 0.988 | S. cerevisiae deletion strains, locus YNL248C, strain rpa49, hits give low values 0.967 | S. cerevisiae deletion strains, locus YNL271C, strain bni1, hits give low values 0.977 | S. cerevisiae deletion strains, locus YNL298W, strain CLA4, hits give low values 0.918 | S. cerevisiae deletion strains, locus YNL322C, strain KRE1 (second series), hits give low values 0.981 | S. cerevisiae deletion strains, locus YNR049C, strain mso1, hits give low values 1.01 | S. cerevisiae deletion strains, locus YOL012C, strain htz1 1.03 | S. cerevisiae deletion strains, locus YOL147C, strain pex11, hits give low values 0.976 | S. cerevisiae deletion strains, locus YOR001W, strain rrp6, hits give low values 0.931 | S. cerevisiae deletion strains, locus YOR061W, strain CKA2, hits give low values 0.989 | S. cerevisiae deletion strains, locus YOR070C, strain gyp1, hits give low values 1.02 | S. cerevisiae deletion strains, locus YOR080W, strain dia2, hits give low values 0.953 | S. cerevisiae deletion strains, locus YOR083W, strain WHI5, hits give low values 0.973 | S. cerevisiae deletion strains, locus YOR106W, strain vam3, hits give low values 0.902 | S. cerevisiae deletion strains, locus YOR136W, strain idh2, hits give low values 0.984 | S. cerevisiae deletion strains, locus YOR144C, strain elg1, hits give low values 0.992 | S. cerevisiae deletion strains, locus YOR231W, strain MKK1, hits give low values 0.977 | S. cerevisiae deletion strains, locus YOR265W, strain rbl2, hits give low values 0.974 | S. cerevisiae deletion strains, locus YOR290C, strain snf2, hits give low values 1.04 | S. cerevisiae deletion strains, locus YOR316C, strain cot1, hits give low values 1.01 | S. cerevisiae deletion strains, locus YPL051W, strain arl3, hits give low values 0.938 | S. cerevisiae deletion strains, locus YPL078C, strain atp4, hits give low values 0.947 | S. cerevisiae deletion strains, locus YPL106C, strain sse1, hits give low values 1.12 | S. cerevisiae deletion strains, locus YPL240C, strain hsp82, hits give low values 0.996 | S. cerevisiae deletion strains, locus YPL256C, strain CLN2, hits give low values 0.952 | S. cerevisiae deletion strains, locus YPR119W, strain clb2, hits give low values 1 | S. cerevisiae deletion strains, locus YPR141C, strain kar3, hits give low values 0.975 | S. cerevisiae deletion strains, locus YPR167C, strain met16, hits give low values 0.984
